# Results taken from PMC5540273 (PLoS ONE, 2017).
# Where two headings read alike, the source gives them in different places.
# Assays:
# FLT1 = settings: concentration: 1 μM, replicates: in singlicate; n = 1
# FLT3-autoinhibited = settings: concentration: 1 μM, replicates: in singlicate; n = 1
# FLT3 = settings: concentration: 1 μM, replicates: in singlicate; n = 1
# FLT4 = settings: concentration: 1 μM, replicates: in singlicate; n = 1
# FRK = settings: concentration: 1 μM, replicates: in singlicate; n = 1
# FYN = settings: concentration: 1 μM, replicates: in singlicate; n = 1
# GAK = settings: concentration: 1 μM, replicates: in singlicate; n = 1
# GCN2(Kin.Dom.2,S808G) = system: T1, GCN2(Kin.Dom.2,S808G); settings: concentration: 1 μM, replicates: in singlicate; n = 1
# T1 construct: gene EIF2AK4
# GRK1 = settings: concentration: 1 μM, replicates: in singlicate; n = 1
# GRK2 = system: T2, GRK2; settings: concentration: 1 μM, replicates: in singlicate; n = 1
# T2 construct: gene ADRBK1
# GRK3 = system: T3, GRK3; settings: concentration: 1 μM, replicates: in singlicate; n = 1
# T3 construct: gene ADRBK2
# GRK4 = settings: concentration: 1 μM, replicates: in singlicate; n = 1
# GRK7 = settings: concentration: 1 μM, replicates: in singlicate; n = 1
# GSK3A = settings: concentration: 1 μM, replicates: in singlicate; n = 1
# GSK3B = settings: n = 1
# HASPIN = system: T4, HASPIN; settings: concentration: 1 μM, replicates: in singlicate; n = 1
# T4 construct: gene GSG2
# HCK = settings: concentration: 1 μM, replicates: in singlicate; n = 1
# HIPK1 = settings: concentration: 1 μM, replicates: in singlicate; n = 1
# HIPK2 = settings: concentration: 1 μM, replicates: in singlicate; n = 1
# HIPK3 = settings: concentration: 1 μM, replicates: in singlicate; n = 1
# [1] = concentration: 1 μM, replicates: in singlicate
# 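Also: KINOMEscan kinase panel screen.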
smiles,measurement,setting,value
NS(=O)(=O)c1cccc(N/C=C2\C(=O)Nc3ccc(S(=O)(=O)Cc4c(Cl)cccc4Cl)cc32)c1 [GSK398099],%Inh,FLT1,12%
same,%Inh,FLT3-autoinhibited,0%
same,%Inh,FLT3,0%
same,%Inh,FLT4,0%
same,%Inh,FRK,0%
same,%Inh,FYN,35%
same,%Inh,GAK,18%
same,%Inh,"GCN2(Kin.Dom.2,S808G)",0%
same,%Inh,GRK1,0%
same,%Inh,GRK2,0%
same,%Inh,GRK3,0%
same,%Inh,GRK4,0%
same,%Inh,GRK7,0%
same,%Inh,GSK3A,0%
same,%Inh,GSK3B; [1],20%
same,%Inh,HASPIN,4%
same,%Inh,HCK,0%
same,%Inh,HIPK1,0%
same,%Inh,HIPK2,0%
same,%Inh,HIPK3,12%
O=C(Nc1n[nH]c2nc(-c3cccs3)c(Br)cc12)C1CCCC1 [SB-743341],%Inh,FLT1,10%
same,%Inh,FLT3-autoinhibited,34%
same,%Inh,FLT3,39%
same,%Inh,FLT4,0%
same,%Inh,FRK,5%
same,%Inh,FYN,6%
same,%Inh,GAK,0%
same,%Inh,"GCN2(Kin.Dom.2,S808G)",0%
same,%Inh,GRK1,26%
same,%Inh,GRK2,0%
same,%Inh,GRK3,24%
same,%Inh,GRK4,33%
same,%Inh,GRK7,11%
same,%Inh,GSK3A,96.6%
same,%Inh,GSK3B; 1 µM,81%
same,%Inh,HASPIN,0%
same,%Inh,HCK,8%
same,%Inh,HIPK1,20%
same,%Inh,HIPK2,25%
same,%Inh,HIPK3,52%
Fc1ccc(-c2nc[nH]c2-c2ccncc2)cc1 [SB-217360],%Inh,FLT1,0%
same,%Inh,FLT3-autoinhibited,0%
same,%Inh,FLT3,5%
same,%Inh,FLT4,9%
same,%Inh,FRK,0%
same,%Inh,FYN,0%
same,%Inh,GAK,57%
same,%Inh,"GCN2(Kin.Dom.2,S808G)",0%
same,%Inh,GRK1,25%
same,%Inh,GRK2,0%
same,%Inh,GRK3,11%
same,%Inh,GRK4,19%
same,%Inh,GRK7,0%
same,%Inh,GSK3A,0%
same,%Inh,GSK3B; [1],13%
same,%Inh,HASPIN,57%
same,%Inh,HCK,20%
same,%Inh,HIPK1,34%
same,%Inh,HIPK2,10%
same,%Inh,HIPK3,7%
Cc1nccc(-c2c(-c3ccc(F)cc3)ncn2CCCN2CCOCC2)n1.Cl [SB-282975],%Inh,FLT1,21%
same,%Inh,FLT3-autoinhibited,19%
same,%Inh,FLT3,6%
same,%Inh,FLT4,23%
same,%Inh,FRK,2%
same,%Inh,FYN,9%
same,%Inh,GAK,9%
same,%Inh,"GCN2(Kin.Dom.2,S808G)",0%
same,%Inh,GRK1,78%
same,%Inh,GRK2,0%
same,%Inh,GRK3,34%
same,%Inh,GRK4,0%
same,%Inh,GRK7,23%
same,%Inh,GSK3A,23%
same,%Inh,GSK3B; [1],17%
same,%Inh,HASPIN,23%
same,%Inh,HCK,8%
same,%Inh,HIPK1,0%
same,%Inh,HIPK2,0%
same,%Inh,HIPK3,14%
COc1ccc(Nc2nccc(N3CCC(NC(=O)C(C)c4ccc(Cl)cc4)C3)n2)cc1 (stereo not drawn) [GSK1379735],%Inh,FLT1,21%
same,%Inh,FLT3-autoinhibited,5%
same,%Inh,FLT3,10%
same,%Inh,FLT4,5%
same,%Inh,FRK,0%
same,%Inh,FYN,15%
same,%Inh,GAK,11%
same,%Inh,"GCN2(Kin.Dom.2,S808G)",9%
same,%Inh,GRK1,7%
same,%Inh,GRK2,0%
same,%Inh,GRK3,20%
same,%Inh,GRK4,31%
same,%Inh,GRK7,0%
same,%Inh,GSK3A,34%
same,%Inh,GSK3B; [1],0%
same,%Inh,HASPIN,13%
same,%Inh,HCK,0%
same,%Inh,HIPK1,0%
same,%Inh,HIPK2,0%
same,%Inh,HIPK3,4%
Cc1c(Cn2c(C)c(C)n3c(=O)cc(N4CCOCC4)nc23)cccc1C(F)(F)F [GSK2328680],%Inh,FLT1,8%
same,%Inh,FLT3-autoinhibited,0%
same,%Inh,FLT3,0%
same,%Inh,FLT4,0%
same,%Inh,FRK,6%
same,%Inh,FYN,2%
same,%Inh,GAK,8%
same,%Inh,"GCN2(Kin.Dom.2,S808G)",0%
same,%Inh,GRK1,9%
same,%Inh,GRK2,0%
same,%Inh,GRK3,0%
same,%Inh,GRK4,0%
same,%Inh,GRK7,0%
same,%Inh,GSK3A,13%
same,%Inh,GSK3B; [1],11%
same,%Inh,HASPIN,0%
same,%Inh,HCK,0%
same,%Inh,HIPK1,0%
same,%Inh,HIPK2,0%
same,%Inh,HIPK3,13%
COc1ccc(CSc2nnc(-c3ccc4ncsc4c3)o2)cc1C(F)(F)F,%Inh,FLT1,0%
same,%Inh,FLT3-autoinhibited,0%
same,%Inh,FLT3,0%
same,%Inh,FLT4,10%
same,%Inh,FRK,0%
same,%Inh,FYN,0%
same,%Inh,GAK,0%
same,%Inh,"GCN2(Kin.Dom.2,S808G)",0%
same,%Inh,GRK1,0%
same,%Inh,GRK2,0%
same,%Inh,GRK3,1%
same,%Inh,GRK4,18%
same,%Inh,GRK7,0%
same,%Inh,GSK3A,98.4%
same,%Inh,GSK3B; 1 µM,89%
same,%Inh,HASPIN,45%
same,%Inh,HCK,0%
same,%Inh,HIPK1,38%
same,%Inh,HIPK2,0%
same,%Inh,HIPK3,0%
CS(=O)(=O)CCNCc1nc(-c2ccc3ncnc(Nc4ccc5c(cnn5Cc5ccccc5)c4)c3c2)cs1.Cl.Cl [GW569716],%Inh,FLT1,20%
same,%Inh,FLT3-autoinhibited,0%
same,%Inh,FLT3,0%
same,%Inh,FLT4,0%
same,%Inh,FRK,9%
same,%Inh,FYN,0%
same,%Inh,GAK,0%
same,%Inh,"GCN2(Kin.Dom.2,S808G)",1%
same,%Inh,GRK1,0%
same,%Inh,GRK2,0%
same,%Inh,GRK3,41%
same,%Inh,GRK4,0%
same,%Inh,GRK7,0%
same,%Inh,GSK3A,0%
same,%Inh,GSK3B; [1],0%
same,%Inh,HASPIN,18%
same,%Inh,HCK,0%
same,%Inh,HIPK1,0%
same,%Inh,HIPK2,0%
same,%Inh,HIPK3,0%
CS(=O)(=O)Cc1ccc(Nc2nccc(-c3c(-c4cccc(NC(=O)C5CCCCC5)c4)nn4ncccc34)n2)cc1 [GSK350559],%Inh,FLT1,63%
same,%Inh,FLT3-autoinhibited,25%
same,%Inh,FLT3,88%
same,%Inh,FLT4,52%
same,%Inh,FRK,4%
same,%Inh,FYN,1%
same,%Inh,GAK,14%
same,%Inh,"GCN2(Kin.Dom.2,S808G)",0%
same,%Inh,GRK1,0%
same,%Inh,GRK2,44%
same,%Inh,GRK3,0%
same,%Inh,GRK4,0%
same,%Inh,GRK7,5%
same,%Inh,GSK3A,0%
same,%Inh,GSK3B; [1],20%
same,%Inh,HASPIN,17%
same,%Inh,HCK,1%
same,%Inh,HIPK1,5%
same,%Inh,HIPK2,14%
same,%Inh,HIPK3,23%
Cc1ccc(NC(=O)Nc2ccc(Cl)cc2)cc1-c1ccc(C(=O)Nc2ccncc2)cc1 [GSK1398472],%Inh,FLT1,27%
same,%Inh,FLT3-autoinhibited,3%
same,%Inh,FLT3,22%
same,%Inh,FLT4,0%
same,%Inh,FRK,31%
same,%Inh,FYN,0%
same,%Inh,GAK,0%
same,%Inh,"GCN2(Kin.Dom.2,S808G)",17%
same,%Inh,GRK1,0%
same,%Inh,GRK2,0%
same,%Inh,GRK3,17%
same,%Inh,GRK4,25%
same,%Inh,GRK7,0%
same,%Inh,GSK3A,0%
same,%Inh,GSK3B; [1],7%
same,%Inh,HASPIN,0%
same,%Inh,HCK,0%
same,%Inh,HIPK1,0%
same,%Inh,HIPK2,0%
same,%Inh,HIPK3,5%
Fc1ccc(-c2nc3n(c2-c2ccncc2)CCS3)cc1 [GI98581],%Inh,FLT1,35%
same,%Inh,FLT3-autoinhibited,0%
same,%Inh,FLT3,0%
same,%Inh,FLT4,12%
same,%Inh,FRK,14%
same,%Inh,FYN,22%
same,%Inh,GAK,53%
same,%Inh,"GCN2(Kin.Dom.2,S808G)",3%
same,%Inh,GRK1,0%
same,%Inh,GRK2,0%
same,%Inh,GRK3,21%
same,%Inh,GRK4,0%
same,%Inh,GRK7,0%
same,%Inh,GSK3A,14%
same,%Inh,GSK3B; [1],19%
same,%Inh,HASPIN,13%
same,%Inh,HCK,0%
same,%Inh,HIPK1,0%
same,%Inh,HIPK2,0%
same,%Inh,HIPK3,0%
CS(=O)(=O)CCNCc1nc(-c2ccc3ncnc(Nc4ccc(OCc5ccccc5)c(Cl)c4)c3c2)cs1.Cl [GW582764],%Inh,FLT1,5%
same,%Inh,FLT3-autoinhibited,0%
same,%Inh,FLT3,0%
same,%Inh,FLT4,0%
same,%Inh,FRK,2%
same,%Inh,FYN,0%
same,%Inh,GAK,0%
same,%Inh,"GCN2(Kin.Dom.2,S808G)",0%
same,%Inh,GRK1,0%
same,%Inh,GRK2,0%
same,%Inh,GRK3,99.4%
same,%Inh,GRK4,4%
same,%Inh,GRK7,0%
same,%Inh,GSK3A,20%
same,%Inh,GSK3B; [1],3%
same,%Inh,HASPIN,32%
same,%Inh,HCK,0%
same,%Inh,HIPK1,0%
same,%Inh,HIPK2,0%
same,%Inh,HIPK3,0%
COc1ccc2cc(-c3nc(-c4ccccc4C(C)C)[nH]c3-c3ccncc3)ccc2c1 [SB-660566],%Inh,FLT1,19%
same,%Inh,FLT3-autoinhibited,4%
same,%Inh,FLT3,0%
same,%Inh,FLT4,22%
same,%Inh,FRK,8%
same,%Inh,FYN,12%
same,%Inh,GAK,40%
same,%Inh,"GCN2(Kin.Dom.2,S808G)",4%
same,%Inh,GRK1,0%
same,%Inh,GRK2,0%
same,%Inh,GRK3,34%
same,%Inh,GRK4,0%
same,%Inh,GRK7,0%
same,%Inh,GSK3A,2%
same,%Inh,GSK3B; [1],17%
same,%Inh,HASPIN,0%
same,%Inh,HCK,0%
same,%Inh,HIPK1,0%
same,%Inh,HIPK2,0%
same,%Inh,HIPK3,25%
COc1ccc(-c2coc3ccc(-c4nnc(C)o4)cc23)cc1,%Inh,FLT1,0%
same,%Inh,FLT3-autoinhibited,0%
same,%Inh,FLT3,0%
same,%Inh,FLT4,0%
same,%Inh,FRK,0%
same,%Inh,FYN,2%
same,%Inh,GAK,0%
same,%Inh,"GCN2(Kin.Dom.2,S808G)",0%
same,%Inh,GRK1,12%
same,%Inh,GRK2,0%
same,%Inh,GRK3,0%
same,%Inh,GRK4,0%
same,%Inh,GRK7,0%
same,%Inh,GSK3A,11%
same,%Inh,GSK3B; [1],0%
same,%Inh,HASPIN,18%
same,%Inh,HCK,0%
same,%Inh,HIPK1,37%
same,%Inh,HIPK2,0%
same,%Inh,HIPK3,0%
Cl.Cl.Cl.N#Cc1ccc(CCNc2nccc(-c3cccc(CN4CCNCC4)c3)n2)cc1 [GSK2137462],%Inh,FLT1,17%
same,%Inh,FLT3-autoinhibited,0%
same,%Inh,FLT3,38%
same,%Inh,FLT4,2%
same,%Inh,FRK,4%
same,%Inh,FYN,38%
same,%Inh,GAK,26%
same,%Inh,"GCN2(Kin.Dom.2,S808G)",11%
same,%Inh,GRK1,0%
same,%Inh,GRK2,0%
same,%Inh,GRK3,0%
same,%Inh,GRK4,0%
same,%Inh,GRK7,5%
same,%Inh,GSK3A,31%
same,%Inh,GSK3B; [1],7%
same,%Inh,HASPIN,42%
same,%Inh,HCK,0%
same,%Inh,HIPK1,1%
same,%Inh,HIPK2,0%
same,%Inh,HIPK3,21%
